# Source: PubChem BioAssay (NCATS)
# Inconclusive results are not listed. Calls of active or inactive are those of the source. Calls come from the whole dose curve; as a rule, active = well fitted curve in the direction sought with a large enough effect; inconclusive = small, poorly fitted or top-dose-only effect, or another doubt; inactive = no such curve, though single readings can be large; an effect the other way counts as inactive or inconclusive.
# Molecular target: Methanococcus maripaludis chaperonin (MmCpn) (UniProt Q6LX38)
# Assay: High-Throughput Screening for Modulators of Cytosolic Chaperonin Activity: MmCpn Primary Screen (AID 488978);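 note: 50 nM MmCpn enzyme hydrolysing 30 µM ATP at 37 °C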
# Settings: Purified MmCpn ATPase activity, ADP HTRF detection, 10 min; series mostly up to 76.9 µM
# Summary of the method: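 ATPase activity of 50 nM MmCpn was assayed with 30 uM ATP, 10 minutes at 37C, after a 5 min compound preincubation at room temperature. ADP production was read as HTRF emission at 590 and 665 nm.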
# Chain of Methanococcus maripaludis chaperonin (MmCpn) (Q6LX38 1-543): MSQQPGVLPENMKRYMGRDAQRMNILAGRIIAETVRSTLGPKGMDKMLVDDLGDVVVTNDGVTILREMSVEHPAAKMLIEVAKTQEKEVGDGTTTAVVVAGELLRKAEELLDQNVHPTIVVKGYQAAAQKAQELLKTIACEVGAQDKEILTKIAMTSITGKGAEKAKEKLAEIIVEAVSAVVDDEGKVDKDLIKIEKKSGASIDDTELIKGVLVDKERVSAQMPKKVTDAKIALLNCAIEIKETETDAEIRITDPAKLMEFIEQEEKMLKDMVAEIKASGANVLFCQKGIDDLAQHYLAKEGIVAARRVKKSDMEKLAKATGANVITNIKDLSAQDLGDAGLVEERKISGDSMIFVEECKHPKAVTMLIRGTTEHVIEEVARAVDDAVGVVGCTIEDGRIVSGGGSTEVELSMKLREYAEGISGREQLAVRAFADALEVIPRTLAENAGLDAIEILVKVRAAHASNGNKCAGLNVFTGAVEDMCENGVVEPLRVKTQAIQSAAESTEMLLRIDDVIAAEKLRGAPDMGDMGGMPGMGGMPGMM
row,SMILES,outcome
1,Cc1cn([C@H]2C=C[C@@H](CO)O2)c(=O)[nH]c1=O,inactive
2,Cn1c(=O)c2c(ncn2C)n(C)c1=O,inactive
3,CC12CC3CC(C)(C1)CC(N)(C3)C2,inactive
4,CC(CCc1ccc(O)cc1)NCCc1ccc(O)c(O)c1 (stereo not drawn),inactive
5,CCCCc1oc2ccccc2c1C(=O)c1cc(I)c(OCCN(CC)CC)c(I)c1,inactive
6,CC1COc2c(N3CCN(C)CC3)c(F)cc3c(=O)c(C(=O)O)cn1c23 (stereo not drawn),inactive
7,CCOC(=O)c1ncn2c1CN(C)C(=O)c1cc(F)ccc1-2,inactive
8,CCC1(c2ccccc2)C(=O)NCNC1=O,inactive
9,NS(=O)(=O)c1cc2c(cc1Cl)NCNS2(=O)=O,inactive
10,CN1CCN2c3ccccc3Cc3ccccc3C2C1 (stereo not drawn),inactive
11,NC(CO)C(=O)NNCc1ccc(O)c(O)c1O (stereo not drawn),inactive
12,C[C@H]1c2cccc(O)c2C(O)=C2C(=O)[C@]3(O)C(O)=C(C(N)=O)C(=O)[C@@H](N(C)C)[C@@H]3[C@@H](O)[C@@H]21,inactive
13,CC(C)C(=O)Nc1ccc([N+](=O)[O-])c(C(F)(F)F)c1,inactive
14,CCC1(C)CC(=O)NC1=O (stereo not drawn),inactive
15,NCCCCCC(=O)O,inactive
16,CN1CCC(=C2c3ccccc3CC(=O)c3sccc32)CC1,inactive
17,C[C@](N)(Cc1ccc(O)c(O)c1)C(=O)O,inactive
18,Clc1ccccc1C(c1ccccc1)(c1ccccc1)n1ccnc1,inactive
19,NC(=O)OCC(COC(N)=O)c1ccccc1,inactive
20,CC(COc1ccccc1)N(CCCl)Cc1ccccc1 (stereo not drawn),inactive
21,Nc1nnc(-c2cccc(Cl)c2Cl)c(N)n1,inactive
22,NC12CC3CC(CC(C3)C1)C2,inactive
23,COc1ccc2[nH]cc(CCNC(C)=O)c2c1,inactive
24,Nc1nc2c(ncn2COC(CO)CO)c(=O)[nH]1,inactive
25,Cc1ccccc1N1C(=O)c2cc(S(N)(=O)=O)c(Cl)cc2NC1C (stereo not drawn),inactive
26,CN(C)c1nc(N(C)C)nc(N(C)C)n1,inactive
27,CCOC(=O)C(C)(C)Oc1ccc(Cl)cc1,inactive
28,CCc1cccc2c3c([nH]c12)C(CC)(CC(=O)O)OCC3 (stereo not drawn),inactive
29,CC(C)(Oc1ccc(C2CC2(Cl)Cl)cc1)C(=O)O (stereo not drawn),inactive
30,COc1ccc2c(c1)c(CC(=O)O)c(C)n2C(=O)c1ccc(Cl)cc1,inactive

# Molecular target: Transient receptor potential cation channel subfamily V member 1 (Homo sapiens) (UniProt Q8NER1)
# Assay: HTS Assay for Compounds that Act as Enhancers of the Vanilloid Receptor 1 (AID 488979)
# Settings: TRPV1-expressing cells, enhancer of channel activity, stimulated with capsaicin at EC20; series mostly up to 41.7 µM
# Summary of the method: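 TRPV1 cells loaded with Fluo-8 calcium dye; compound added and Ca2+ signal (ex 480/em 520 nm) followed 3 min, then capsaicin at EC20 added and read 2 more min to detect enhancement.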
# Chain of Transient receptor potential cation channel subfamily V member 1 (Homo sapiens) (Q8NER1 whole entry, looked up): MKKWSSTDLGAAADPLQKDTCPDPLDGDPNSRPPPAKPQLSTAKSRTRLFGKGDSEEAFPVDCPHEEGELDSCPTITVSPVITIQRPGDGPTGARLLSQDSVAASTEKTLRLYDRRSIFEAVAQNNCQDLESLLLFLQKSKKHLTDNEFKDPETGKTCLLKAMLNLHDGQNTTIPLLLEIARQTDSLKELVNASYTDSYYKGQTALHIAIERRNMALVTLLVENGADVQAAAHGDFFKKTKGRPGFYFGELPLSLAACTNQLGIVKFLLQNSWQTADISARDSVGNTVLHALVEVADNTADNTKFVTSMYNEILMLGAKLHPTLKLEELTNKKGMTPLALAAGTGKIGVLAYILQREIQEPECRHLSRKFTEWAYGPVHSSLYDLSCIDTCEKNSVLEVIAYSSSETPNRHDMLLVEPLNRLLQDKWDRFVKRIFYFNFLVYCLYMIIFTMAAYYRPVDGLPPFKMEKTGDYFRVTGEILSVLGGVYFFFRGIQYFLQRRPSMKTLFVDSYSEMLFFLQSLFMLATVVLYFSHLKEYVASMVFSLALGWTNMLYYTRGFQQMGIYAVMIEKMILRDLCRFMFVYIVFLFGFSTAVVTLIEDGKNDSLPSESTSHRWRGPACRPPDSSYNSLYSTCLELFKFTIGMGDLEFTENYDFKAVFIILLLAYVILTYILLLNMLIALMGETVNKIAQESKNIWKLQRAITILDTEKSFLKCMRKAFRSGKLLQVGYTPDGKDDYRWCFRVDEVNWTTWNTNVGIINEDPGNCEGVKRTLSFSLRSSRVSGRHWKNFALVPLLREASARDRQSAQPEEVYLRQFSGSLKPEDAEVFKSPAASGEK
row,SMILES,outcome
1,Cc1cn([C@H]2C=C[C@@H](CO)O2)c(=O)[nH]c1=O,inactive
2,Cn1c(=O)c2c(ncn2C)n(C)c1=O,inactive
3,CC(CCc1ccc(O)cc1)NCCc1ccc(O)c(O)c1 (stereo not drawn),inactive
4,CCCCc1oc2ccccc2c1C(=O)c1cc(I)c(OCCN(CC)CC)c(I)c1,inactive
5,CC1COc2c(N3CCN(C)CC3)c(F)cc3c(=O)c(C(=O)O)cn1c23 (stereo not drawn),inactive
6,CCC1(c2ccccc2)C(=O)NCNC1=O,inactive
7,NS(=O)(=O)c1cc2c(cc1Cl)NCNS2(=O)=O,inactive
8,CN1CCN2c3ccccc3Cc3ccccc3C2C1 (stereo not drawn),inactive
9,CC(C)C(=O)Nc1ccc([N+](=O)[O-])c(C(F)(F)F)c1,inactive
10,CCC1(C)CC(=O)NC1=O (stereo not drawn),inactive
11,NCCCCCC(=O)O,inactive
12,CN1CCC(=C2c3ccccc3CC(=O)c3sccc32)CC1,inactive
13,C[C@](N)(Cc1ccc(O)c(O)c1)C(=O)O,inactive
14,Clc1ccccc1C(c1ccccc1)(c1ccccc1)n1ccnc1,inactive
15,NC(=O)OCC(COC(N)=O)c1ccccc1,inactive
16,CC(COc1ccccc1)N(CCCl)Cc1ccccc1 (stereo not drawn),inactive
17,Nc1nnc(-c2cccc(Cl)c2Cl)c(N)n1,inactive
18,NC12CC3CC(CC(C3)C1)C2,inactive
19,COc1ccc2[nH]cc(CCNC(C)=O)c2c1,inactive
20,Nc1nc2c(ncn2COC(CO)CO)c(=O)[nH]1,inactive
21,Cc1ccccc1N1C(=O)c2cc(S(N)(=O)=O)c(Cl)cc2NC1C (stereo not drawn),inactive
22,CN(C)c1nc(N(C)C)nc(N(C)C)n1,inactive
23,CCOC(=O)C(C)(C)Oc1ccc(Cl)cc1,inactive
24,CCc1cccc2c3c([nH]c12)C(CC)(CC(=O)O)OCC3 (stereo not drawn),inactive
25,Cc1cc(C(C)(C)C)c(O)c(C)c1CC1=NCCN1,inactive
26,CC(C)(Oc1ccc(C2CC2(Cl)Cl)cc1)C(=O)O (stereo not drawn),inactive
27,COc1ccc2c(c1)c(CC(=O)O)c(C)n2C(=O)c1ccc(Cl)cc1,inactive

# Molecular target: Thyrotropin receptor (Homo sapiens) (UniProt P16473)
# Assay: qHTS Assay for Antagonists of the Thyroid Stimulating Hormone Receptor (AID 488980)
# Settings: TSHR-expressing cells, cAMP antagonist read-out; series mostly up to 57.5 µM
# Summary of the method: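 Inhibition of cAMP raised by EC80 TSH (4 nM final) was read by HTRF, with lysate cAMP competing against cAMP-d2 for cryptate antibody after 30 min at room temperature. The cells were transfected HEK293 held in phosphodiesterase inhibitor RO 20-1724 at 70 uM.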
# Chain of Thyrotropin receptor (Homo sapiens) (P16473 whole entry, looked up): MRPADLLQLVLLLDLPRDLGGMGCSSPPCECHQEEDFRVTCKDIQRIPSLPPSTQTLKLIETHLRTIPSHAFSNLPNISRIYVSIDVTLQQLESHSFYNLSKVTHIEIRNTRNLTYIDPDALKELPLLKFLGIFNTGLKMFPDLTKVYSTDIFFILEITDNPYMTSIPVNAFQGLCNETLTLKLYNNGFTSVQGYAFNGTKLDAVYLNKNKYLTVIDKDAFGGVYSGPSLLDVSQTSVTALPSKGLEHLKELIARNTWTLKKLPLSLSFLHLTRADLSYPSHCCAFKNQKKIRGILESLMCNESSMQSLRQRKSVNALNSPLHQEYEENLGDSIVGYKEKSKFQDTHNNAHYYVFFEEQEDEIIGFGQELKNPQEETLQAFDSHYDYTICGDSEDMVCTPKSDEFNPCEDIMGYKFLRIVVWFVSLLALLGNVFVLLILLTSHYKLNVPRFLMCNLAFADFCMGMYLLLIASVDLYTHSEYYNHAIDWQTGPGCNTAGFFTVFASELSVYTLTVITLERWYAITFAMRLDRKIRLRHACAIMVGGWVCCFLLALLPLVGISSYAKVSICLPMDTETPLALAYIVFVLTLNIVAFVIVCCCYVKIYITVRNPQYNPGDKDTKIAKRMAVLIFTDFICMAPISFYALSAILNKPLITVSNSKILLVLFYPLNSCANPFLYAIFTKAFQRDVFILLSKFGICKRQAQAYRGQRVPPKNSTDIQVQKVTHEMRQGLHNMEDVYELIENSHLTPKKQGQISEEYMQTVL
row,SMILES,outcome
1,Cc1cn([C@H]2C=C[C@@H](CO)O2)c(=O)[nH]c1=O,inactive
2,CC12CC3CC(C)(C1)CC(N)(C3)C2,inactive
3,CC(CCc1ccc(O)cc1)NCCc1ccc(O)c(O)c1 (stereo not drawn),inactive
4,CCCCc1oc2ccccc2c1C(=O)c1cc(I)c(OCCN(CC)CC)c(I)c1,inactive
5,CC1COc2c(N3CCN(C)CC3)c(F)cc3c(=O)c(C(=O)O)cn1c23 (stereo not drawn),inactive
6,CCOC(=O)c1ncn2c1CN(C)C(=O)c1cc(F)ccc1-2,inactive
7,CCC1(c2ccccc2)C(=O)NCNC1=O,inactive
8,NS(=O)(=O)c1cc2c(cc1Cl)NCNS2(=O)=O,inactive
9,CN1CCN2c3ccccc3Cc3ccccc3C2C1 (stereo not drawn),inactive
10,NC(CO)C(=O)NNCc1ccc(O)c(O)c1O (stereo not drawn),inactive
11,CC(C)C(=O)Nc1ccc([N+](=O)[O-])c(C(F)(F)F)c1,inactive
12,NCCCCCC(=O)O,inactive
13,CN1CCC(=C2c3ccccc3CC(=O)c3sccc32)CC1,inactive
14,Clc1ccccc1C(c1ccccc1)(c1ccccc1)n1ccnc1,inactive
15,NC(=O)OCC(COC(N)=O)c1ccccc1,inactive
16,CC(COc1ccccc1)N(CCCl)Cc1ccccc1 (stereo not drawn),inactive
17,Nc1nnc(-c2cccc(Cl)c2Cl)c(N)n1,inactive
18,COc1ccc2[nH]cc(CCNC(C)=O)c2c1,inactive
19,Nc1nc2c(ncn2COC(CO)CO)c(=O)[nH]1,inactive
20,Cc1ccccc1N1C(=O)c2cc(S(N)(=O)=O)c(Cl)cc2NC1C (stereo not drawn),inactive
21,CN(C)c1nc(N(C)C)nc(N(C)C)n1,inactive
22,CCOC(=O)C(C)(C)Oc1ccc(Cl)cc1,inactive
23,CCc1cccc2c3c([nH]c12)C(CC)(CC(=O)O)OCC3 (stereo not drawn),inactive
24,Cc1cc(C(C)(C)C)c(O)c(C)c1CC1=NCCN1,inactive
25,CC(C)(Oc1ccc(C2CC2(Cl)Cl)cc1)C(=O)O (stereo not drawn),inactive
26,COc1ccc2c(c1)c(CC(=O)O)c(C)n2C(=O)c1ccc(Cl)cc1,inactive
